Laboratory results published in PubChem BioAssay AID1722 (National Center for Advancing Translational Sciences (NCATS), 2009).
Screen size: about 290,000 compounds; fewer than 10 were called active. Not all results are given here. Unmarked numbers belong to inactive results. Calls follow the shape of the full dose curve.

Target: Pyruvate kinase (Leishmania mexicana) (UniProt Q27686)
Assay: qHTS Assay for Activators of Leishmania Mexicana Pyruvate Kinase (LmPK)
Settings: purified LmPK, Kinase-Glo ATP luminescence, 1 h; series mostly up to 57.5 µM; activity change, negative = inhibition: at the top concentration
Text: NIH Chemical Genomics Center [NCGC] Malcolm Walkinshaw, Hugh Morgan, Linda Gilmore University of Edinburgh, UK MLPCN Grant: 1 R03 MH085697-01 NCGC Assay Overview: Pyruvate kinase (L. Mexicana) (LmPK) enzyme was supplied as a highly purified (>95% pure) sulphate-free preparation from University of Edinburgh, UK and assayed for its ability to generate ATP from ADP using phosphoenolpyruvate (PEP) as a substrate. ATP generation was detected in a coupled reaction by luciferase-mediated luminescence, an ATP-dependent process. Pyruvate kinase substrates, PEP and ADP, were present in the assay at Km and approximately 10-fold below Km respectively. The enzyme was assayed at an intermediate level of activity to screen for both inhibitors and activators.
NCGC Assay Protocol Summary: Three uL of enzyme mix (kept on ice) in assay buffer (50 mM Imidazole pH7.2, 50 mM KCl, 7 mM MgCl2, 0.01% Tween 20, 0.05% BSA) containing PEP (0.5 mM final concentration) and LmPK (0.1 nM final concentration) was dispensed into white solid bottom 1,536 well microtiter plates. 23 nL of compound were delivered by a pin tool and 1 uL of ADP mix in assay buffer (r.t; 0.1 mM final ADP concentration) was added. Plates were incubated at room temperature for 1 hour. Two uL of detection mix (Kinase-Glo, Promega; at 4 degree Celsius protected from light) was added and luminescence read by a ViewLux (Perkin Elmer) at 1 second exposure/plate. Data were normalized to the uninhibited and AC100 inhibition (no enzyme). To monitor activation, the first column contained a five-fold concentration of LmPK (0.5 nM).

Chain of Pyruvate kinase (Leishmania mexicana) (Q27686 whole entry, looked up): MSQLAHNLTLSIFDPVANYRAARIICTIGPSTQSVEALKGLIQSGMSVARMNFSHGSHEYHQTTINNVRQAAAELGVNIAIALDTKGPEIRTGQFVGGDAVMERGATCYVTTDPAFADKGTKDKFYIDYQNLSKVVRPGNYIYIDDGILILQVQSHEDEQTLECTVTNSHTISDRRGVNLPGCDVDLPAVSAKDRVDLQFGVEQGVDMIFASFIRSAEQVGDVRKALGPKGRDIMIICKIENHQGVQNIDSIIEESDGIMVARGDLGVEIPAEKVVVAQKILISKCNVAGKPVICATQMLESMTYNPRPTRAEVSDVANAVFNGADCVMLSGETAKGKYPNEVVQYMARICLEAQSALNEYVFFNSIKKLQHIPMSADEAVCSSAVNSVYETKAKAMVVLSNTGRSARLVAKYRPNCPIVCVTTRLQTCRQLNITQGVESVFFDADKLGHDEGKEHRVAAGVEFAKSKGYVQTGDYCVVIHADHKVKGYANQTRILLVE

SMILES	activity change, negative = inhibition [%]
COc1ccc(C(=O)NC(=S)N2CCCCC2c2cccnc2)cc1OC (stereo not given)	-68.1
CN(C)N=Nc1ccc2nc[nH]c2c1	-49.1
CC(=O)Nc1ccc(/C=C/C(=O)c2ccccc2)cc1	-55.2
COc1ccccc1OCc1nc2ccccc2s1	-84.8
Oc1ccccc1/C=N/n1c(-c2cccs2)n[nH]c1=S	-30.4
O=C(Oc1ccc(-c2nc(-c3ccccn3)no2)cc1)c1ccccc1	-37.7
O=c1[nH]c2ccccc2n2c(-c3ccccc3)nnc12	-74.5
O=[N+]([O-])c1ccc2oc(-c3cccc(O)c3)nc2c1	-33.8
S=c1[nH]nc2c3c4c(sc3ncn12)CCCC4	-57.3
CCOC(=O)c1sc(NC(=O)c2ccncc2)nc1C	-37.2
Cn1c(-c2ccco2)nc2cc3ccccc3cc21	-80.5
O=c1[nH]c(CCl)nc2cc(-c3ccc(Cl)cc3)sc12	-30.2
O=C(Nc1ccc(C(=O)O)c(O)c1)c1ccccc1	-55.6
CC(=O)N(C1=C(Cl)C(=O)c2ccccc2C1=O)c1ccc(C(=O)O)cc1	-97.8
O=c1c2c(nc3n1CCCCC3)sc1c(O)cccc12	-38.8
Cc1cc(NC(=O)Nc2ccccc2[N+](=O)[O-])no1	-30.1
COc1ccc(-c2cn3ccsc3n2)cc1	-44.3
CCC(=O)Nc1ccc(C(=O)Nc2cccc(OC)c2)cc1	-41
O=c1oc2ccccc2cc1-c1cn(-c2ccccc2)c(=S)[nH]1	-52.2
S=c1[nH]cc(-c2ccc(Cl)cc2)n1-c1ccccc1	-27
Cc1ccnc(NC(=O)c2ccoc2C)c1	-80.2
CCCCSc1nnc2c(n1)OC=Nc1ccccc1-2	-36.3
O=C(Nc1nnc(C2CC2)s1)c1ccccn1	-63.9
COc1ccccc1N=Cc1c(O)c2ccccc2oc1=O	-40.9

SMILES	activity change, negative = inhibition [%]
Cc1nonc1C(=O)N/N=C/c1ccc(O)cc1	-87.7
CC(C)Oc1ccc(CCc2n[nH]c(=S)n2Cc2ccccc2)cc1	-41.2
CCc1n[nH]c(=S)n1/N=C/c1c[nH]c2ccc(Br)cc12	-58.2
COc1cc(OC)c(C(=O)Nc2ccc(N(C)C)cc2)cc1OC	-38.5
CC(C)c1ccc(Nc2ncccc2C#N)cc1	-45.8
O=C(Nc1cccc2ccccc12)c1onc2c1CCCC2	-58.3
CN(C)c1nc(=Nc2cccc(Cl)c2)ss1	-52.9
Oc1ccc(N=Nc2nccs2)c(O)c1	-62.3
CCc1nnc(NS(=O)(=O)c2ccc(N=Cc3c(C)[nH]n(-c4ccc(C)cc4)c3=O)cc2)s1	-44.9
Cc1ccc(NC(=O)c2sccc2C)cc1[N+](=O)[O-]	-43.8
Cc1cc(C(=O)COC(=O)C2CC2)c(C)n1-c1ccc(F)cc1	-45.2
CCCCCC(=O)NC(=S)NNC(=O)c1ccc([N+](=O)[O-])cc1	-63.3
COC(=O)c1ccc(NCC(=O)c2ccccc2)cc1	-53.5
N/C(=N\OC(=O)c1ccc([N+](=O)[O-])cc1)c1ccccn1	-64.5
CCOc1ccc(NC(=O)Nc2cc(C)ccc2OC)cc1	-31.1
COc1ccccc1C(=O)Nc1ccc(NC(=O)c2ccco2)c(C)c1	-73.8
O=c1oc2cc(O)ccc2cc1-c1ccc(F)cc1	-57
CC(OC(=O)c1ccc2ccccc2n1)C(=O)c1ccccc1 (stereo not given)	-32.6
Nc1[nH][nH]c(=O)c1N=Nc1ccc2c(c1)OCO2	-30.8
Cc1ccc(OCc2n[nH]c(=S)n2-c2ccccc2)cc1	-49.9
O=C(/C=C/c1ccc(N2CCOCC2)cc1)c1ccccc1	-38.4
O=C1Nc2ccc(Br)cc2/C1=N/N=C/C1=C(N2CCOCC2)C(=C\c2ccccc2)/CC1	-66.7
COc1ccc(C(=O)C[n+]2ccc(N)c(C)c2C)cc1	-74.2
S=c1[nH]nc(COc2ccccc2)n1-c1ccccc1	-45.1

SMILES	activity change, negative = inhibition [%]
COc1ccc(C(CC(=O)c2ccccc2)S(=O)(=O)c2ccccc2)cc1 (stereo not given)	-33.8
S=c1[nH]nc(CSCc2ccc(Cl)cc2Cl)n1-c1ccccc1	-42.5
C(=N\Nc1ccc2ccccc2n1)/c1ccc2c(c1)OCO2	-46.9
Cc1ccc(-n2c(-c3ccc(Cl)cc3)n[nH]c2=S)cc1	-95.3
O=c1c(-c2ccccc2)coc2cc(O)ccc12	-57.5
CN(C)c1ccc(Nc2c3c4c(cccc4n(C)c2=O)C(=O)c2ccccc2-3)cc1	-37.4
COc1ccc(-c2cn(-c3ccc(OC)cc3)c(=S)[nH]2)cc1	-19.8
O=C(CSC(=S)N1CCOCC1)c1ccccc1	-54.1
CSc1ccc(/C=N/NC(=O)c2cccc(Cl)c2)cc1	-33.4
COc1ccc(-c2nc(-c3ccccc3)no2)c(OC)c1	-71.5
Cc1cccc(NC(=O)/C=C/c2ccc3c(c2)OCO3)n1	-36.4
O=C(Nc1ccc(Cl)cn1)c1ccc2c(c1)OCCO2	-65.4
Cc1c(Cl)cccc1NC(=O)Nc1ccc(C(=O)N2CCCC2)cc1	-31.5
Cc1cccc(/C(N)=N/OC(=O)c2ccccc2Cl)c1	-95.3
CN=C1C=C/C(=N/N=c2\ccn(O)cc2C)C=C1C	-51.9
COc1cccc(/C=C/c2ccc3ccccc3n2)c1OC(C)=O	-74
Cc1n[nH]c(=O)nc1N/N=C/c1cccs1	-58.4
COc1ccc(-n2c(-c3ccc(OC)c(OC)c3)n[nH]c2=S)cc1	-68.7
c1csc(-c2nc(-c3ccncc3)no2)c1	-41.6
Cc1ccn2cc(-c3nonc3C)cc2c1	-33.1
COc1cc(SC)ccc1C(=O)Nc1nc(C)cs1	-60.5
O=c1c2ccccc2cnn1Cc1n[nH]c(=S)n1-c1ccccc1F	-48.1
O=C(/C=C/c1ccccc1)c1ccccc1O	-33.2
Cc1nc(-c2ccc(NC(=O)c3cccs3)cc2)cs1	-50.6

SMILES	activity change, negative = inhibition [%]
CCN(CC)c1ccc2oc(=O)c(C)nc2c1	-41
S=c1[nH]ccn1-c1ccc(Cl)cc1	-66.3
N=c1oc2ccccc2cc1C(=O)N/N=C/c1ccccc1	-66.9
COc1cccc(C(=O)Nc2ccc(N3CCCC3)cc2)c1	-80.7
COc1ccc(C(=O)Nc2ccccc2C(=O)N/N=C/c2ccccc2OC)cc1	-53
O=C(O)/C=C/C(=O)NNc1ccc([N+](=O)[O-])cc1	-47.7
Clc1ccc2nc(CSc3ccccc3)cn2c1	-41.7
C/C(=N\NC(=O)OC(C)(C)C)c1ccc[nH]1	-47.6
Cn1c(-c2sc3cc(C(F)(F)F)cnc3c2-c2ccccc2)n[nH]c1=S	-33.6
COc1ccc(-c2cn3ccc(C)cc3n2)cc1	-113
Cc1cnc(NC(=O)c2ccccn2)s1	-94
S=c1[nH]nc(-c2cc(-c3ccsc3)n[nH]2)n1-c1ccccc1	-81.9
COc1ccc(C2=Nc3cc(C)ccc3OC2)cc1	-76
NC(=O)Cc1ccc2sc(-c3ccccc3)nc2c1	-42.1
CCc1ccc2nc3sc(C(=O)Nc4nnc(CC)s4)c(N)c3cc2c1	-45.8
COc1cccc(C(=O)Nc2ccc(NC(=O)c3ccco3)cn2)c1	-34.9
Cc1csc(NC(=O)Nc2ccccc2[N+](=O)[O-])n1	-65.8
O=[N+]([O-])c1ccc2nc(-c3ccccn3)[nH]c2c1	-58.8
CCOc1cnc(C(=O)NNC(=O)c2ccccc2Br)o1	-50.4
c1ccc(CN=C2Nc3ccccc3CS2)nc1	-57
C=CCn1c(-c2ccccc2OCC)n[nH]c1=S	-41.6
COc1ccc(C(=O)Nc2ccccc2C(=O)N/N=C/c2ccc(O)c(OC)c2)cc1	-34
CCOc1ccc(C(=O)Nc2cccc(SC)c2)cc1	-31.6
O=C(Nc1ccc2c(c1)OCCO2)c1cnccn1	-44.4

SMILES	activity change, negative = inhibition [%]
C=CCNC(=S)N1CCN(CCN=Cc2c(C)[nH]n(-c3ccc([N+](=O)[O-])cc3)c2=O)CC1	-30.9
Cc1ccc(-n2[nH]c(C)c(/C=N/N3C(=O)c4cccc5cccc(c45)C3=O)c2=O)cc1	-54.4
Cc1ccc(C)c2c1cc(C)c1nnc(SCC(=O)Nc3cccc(C(=O)O)c3)n12	-45.6
Cc1ccc(NCc2n[nH]c(=S)n2-c2ccccc2)cc1Cl	-35.2
COc1cccc(/C=N\NC(=O)C2=NNC(=O)C2C)c1O (stereo not given)	-55.1
S=c1[nH]nc(-c2cccs2)n1/N=C/c1cccs1	-48.2
CSC1=N/C(=C\C=C\c2cccs2)C(=O)S1	-31.2
O=C(Nc1ccccc1)c1ccc2c(c1)OCO2	-118
CCc1cc(-c2n[nH]c(=S)n2CC(C)C)cs1	-52.8
Cc1[nH]n(-c2ccc([N+](=O)[O-])cc2)c(=O)c1C=NCCN1CCN(C(=O)c2ccccc2F)CC1	-37.8
Cc1cc(C(=O)N/N=C/c2ccc(N3CCOCC3)cc2)c(C)o1	-42.8
O=C(Nc1nc2ccccc2s1)c1ccc2c(c1)OCO2	-54.6
O=C(Nc1ccccc1)Nc1ccccc1C(=O)NCc1ccco1	-33.9
Cn1cccc1C(=O)Nc1nccs1	-33.8
O=c1c2ccccc2ncn1/N=C/c1ccccc1	-48.7
C=CCn1c(C)cc(C2=NNC(=NCC)SC2)c1C	-68.3
c1c2c(cc3sc(N4CCCCC4)nc13)OCCO2	-74.2
O=C1/C(=C/c2cccs2)CCc2ccccc21	-43.3
Clc1ccc(-c2cc(-c3ccccn3)on2)c(Cl)c1	-73.3
O=C1CSC(=S)N1/N=C/c1ccc(O)c([N+](=O)[O-])c1	-84.3
COc1ccc(OC)c(-n2c(-c3ccn[nH]3)n[nH]c2=S)c1	-85.1
CCn1c(CSCc2c(Cl)cccc2Cl)n[nH]c1=S	-65.2
O=C(/C=C/c1ccc2c(c1)OCCO2)c1ccc(O)cc1	-47.4
Cc1ccc(F)c(NC(=O)CCc2ccccc2)c1	-37.4

SMILES	activity change, negative = inhibition [%]
COc1ccc(C(=O)/C=C/Nc2ccccn2)cc1	-139
Cn1cc([N+](=O)[O-])c(C(=O)Nc2ccc3c(c2)OCCO3)n1	-65.4
c1ccc2[nH]c(-c3nc4ccccc4[nH]3)nc2c1	-96.3
CC(=O)Oc1ccccc1C(=O)Nc1ncc([N+](=O)[O-])s1	-111
O=C(c1ccc(F)cc1)n1c(=S)nc2ccccn21	-69
C/C(=N\NC(=O)CC(C)C)c1c(C(F)(F)F)[nH]n(-c2nc3ccccc3s2)c1=O	-46.7
c1ccc(-c2noc(-c3cccs3)n2)nc1	-91.2
Cc1ccc(-c2nc3ccccc3[nH]2)cc1N	-117
CCCCC(CC(C)O)c1n[nH]c(=S)n1-c1ccccc1 (stereo not given)	-46.5
COc1ccc(C(=O)Nc2ccc(F)cc2F)cc1	-69.4
Nc1ncc(-c2cc3ccccc3oc2=O)s1	-79.1
CN(C)CCCSc1ccccc1NC(=O)/C=C/c1ccccc1	-37.6
COc1ccccc1-n1c(-c2cc(-c3ccco3)[nH]n2)n[nH]c1=S	-95.6
COCn1c(COc2ccccc2)nc2ccccc21	-56.9
N/C(=N\OC(=O)CCC1CCCCC1)c1ccccn1	-55.1
CCCc1cc(-c2n[nH]c(=S)n2Cc2ccccc2)cs1	-51.6
O=C(OC1CCOC1=O)c1ccc(-c2nc3ccccc3s2)s1 (stereo not given)	-56.5
COc1cccc(C(=O)c2cc3ccc(O)cc3oc2=O)c1	-88.8
COc1cccc(-c2nc3cc(C)ccc3o2)c1	-62.9
C=CCn1c(-c2ccc3[nH]c(C)c(C)c3c2)n[nH]c1=S	-41.6
